This is part of a sample that, as a whole, favours compounds with a hit. Of some 83,000 tested, about 20% had one in any assay.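 The endpoint reported here, percent growth, reads 100 for growth as untreated, 0 for no net growth and -100 for all cells dead.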 Values without a mark were called inactive. The source made the active and inactive calls. How the source made its calls: active means growth percent below 10; inactive means the rest.
How the values were obtained:
Experiment in all cases: NCI-60 one-dose screen, 48 h (100 = growth as untreated, 0 = no growth, -100 = all killed)
Conditions in all cases: 10 µM unless noted
DU-145 prostate = test system: DU-145 prostate
K-562 leukemia = test system: K-562 leukemia
MALME-3M melanoma = test system: MALME-3M melanoma
MDA-MB-231 breast = test system: MDA-MB-231 breast
RXF 393 renal = test system: RXF 393 renal
SF-268 CNS = test system: SF-268 CNS
SF-295 CNS = test system: SF-295 CNS
SF-539 CNS = test system: SF-539 CNS
UACC-257 melanoma = test system: UACC-257 melanoma
M14 melanoma = test system: M14 melanoma
HCT-15 colon = test system: HCT-15 colon
HT29 colon = test system: HT29 colon
SNB-75 CNS = test system: SNB-75 CNS
SNB-19 CNS = test system: SNB-19 CNS
U251 CNS = test system: U251 CNS
PC-3 prostate = test system: PC-3 prostate
SK-MEL-5 melanoma = test system: SK-MEL-5 melanoma
UACC-62 melanoma = test system: UACC-62 melanoma
LOX IMVI melanoma = test system: LOX IMVI melanoma
SK-MEL-28 melanoma = test system: SK-MEL-28 melanoma

Row | Structure (SMILES) | growth (DU-145 prostate) | growth (K-562 leukemia) | growth (MALME-3M melanoma) | growth (MDA-MB-231 breast) | growth (RXF 393 renal) | growth (SF-268 CNS) | growth (SF-295 CNS) | growth (SF-539 CNS) | growth (UACC-257 melanoma) | growth (M14 melanoma) | growth (HCT-15 colon) | growth (HT29 colon) | growth (SNB-75 CNS) | growth (SNB-19 CNS) | growth (U251 CNS) | growth (PC-3 prostate) | growth (SK-MEL-5 melanoma) | growth (UACC-62 melanoma) | growth (LOX IMVI melanoma) | growth (SK-MEL-28 melanoma)
1 | COc1ccc(C(=O)C(C)C)c2ccccc12 | 104% | 92.7% | 115% | 104% | 109% | 102% | 103% | 103% | 128% | 104% | 99.6% | 106% | 115% | 108% | 110% | 93.4% | 109% | 106% | 96.4% | 126%
2 | OC(COc1ccccc1)CN1CCN(c2ccc(Cl)cc2)CC1 (stereo not given) | 110% | 73.8% | 128% | 94% | 113% | 99.4% | 111% | 116% | 87.7% | 101% | 115% | 101% | 95.2% | 95.4% | 102% | 82% | 96.2% | 90.3% | 101% | 96.9%
3 | CCCCCCN(CCCCCC)c1ccc(/C=C2/SC(=O)NC2=O)c(C)c1 | 102% | 65.2% | 72.9% | 111% | 101% | 89.5% | 65.6% | 117% | 103% | 90.1% | 75.7% | 79.6% | 78.8% | 96% | 75.5% | 69.8% | 82.1% | 73.1% | 86.5% | 93.8%
4 | Cc1ccc2c(-c3cc(-c4ccccc4)nc(N)c3C#N)cc(=O)oc2c1 | 107% | 108% | 94.8% | 101% | 110% | 99.1% | 109% | 94.7% | 101% | 108% | 105% | 90.1% | 100% | 94.1% | 100% | 89.2% | 97% | 90.1% | 91.8% | 105%
5 | CCCCCCCCCCCCCCCCCCOc1ccccc1CCCOP(=O)(O)OCC[N+](C)(C)C | 75% | 69.2% | 89.5% | 78.2% | 11.1% | 62.5% | 52.4% | 91.4% | 88% | 77.7% | 51.3% | 12.7% | 83.3% | 33.7% | 39.4% | 0.281% (active) | 80.9% | 55.7% | 58.1% | 93.1%
6 | O=C(CCCCCCSc1nc(-c2ccccc2)cc(-c2ccccc2)n1)NO | 36.3% | 11.3% | 14.3% | 40.8% | 6.08% (active) | 62.3% | 41.7% | 53.1% | 29% | 31.7% | 32.6% | 8.32% (active) | 21.2% | 47.3% | 35% | 49.7% | 9.17% (active) | 12.8% | 3.67% (active) | 39.9%
7 | O=c1c2cc(F)ccc2sc2c(NCCCNCCO)nc3ccc(F)cc3c12 | 37.4% | -33.5% (active) | 85.5% | -7.79% (active) | 63% | 51.8% | 98.6% | 63.9% | 94% | 8.53% (active) | 47.9% | -0.699% (active) | 54.2% | 72.6% | 38.4% | 50.6% | 80.7% | 88.6% | -76.7% (active) | 94%
8 | O=C(/C=C/c1sc(Cl)nc1Cl)c1ccc(Br)cc1 | 98.6% | 9.52% (active) | 83.6% | 90.4% | 85.5% | 94.1% | 95.9% | 71.1% | 98.3% | 67.8% | 32.4% | 91.2% | 95% | 90.6% | 60.1% | 95.5% | 89.2% | 95.3% | 5.31% (active) | 100%
